Source: PubChem BioAssay (several laboratories)
An excerpt weighted towards active compounds, which were near 1.5% of everything screened.
PLK1 PBD inh: Plk1 polo box domain binding inhibitors, primary screen, biochemical, fluorescence polarization; Serine/threonine-protein kinase PLK1 (Homo sapiens), P53350; inhibition, %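 (tested at about 20 µM)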; Plk1 PBD phosphopeptide binding; 97,000 compounds, 0.13% hits; AID 693, 2007; in the data active = inhibition above about 34%, passing the limit was not always enough
Target sequence (P53350 whole entry, looked up, the tested form may be a part): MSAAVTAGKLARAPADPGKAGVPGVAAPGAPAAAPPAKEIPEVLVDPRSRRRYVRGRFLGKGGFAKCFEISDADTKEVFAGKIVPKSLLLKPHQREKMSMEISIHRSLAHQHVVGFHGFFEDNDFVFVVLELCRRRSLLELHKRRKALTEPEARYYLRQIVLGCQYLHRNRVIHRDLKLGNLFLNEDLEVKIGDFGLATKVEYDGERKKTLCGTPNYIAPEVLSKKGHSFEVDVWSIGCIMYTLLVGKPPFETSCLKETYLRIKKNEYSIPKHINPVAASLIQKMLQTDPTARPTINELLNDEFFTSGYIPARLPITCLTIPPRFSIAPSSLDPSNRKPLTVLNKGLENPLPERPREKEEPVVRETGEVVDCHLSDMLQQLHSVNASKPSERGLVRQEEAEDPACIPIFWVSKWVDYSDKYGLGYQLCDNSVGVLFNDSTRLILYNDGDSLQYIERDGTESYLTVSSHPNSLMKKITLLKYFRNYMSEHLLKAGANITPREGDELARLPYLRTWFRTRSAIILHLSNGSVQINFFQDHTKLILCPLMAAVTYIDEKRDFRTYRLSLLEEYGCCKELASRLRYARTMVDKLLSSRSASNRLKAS
Smad3 FoxH1 inh: Smad3/FoxH1 peptide binding inhibitors, primary screen, biochemical, TR-FRET; Mothers against decapentaplegic homolog 3 (Homo sapiens), P84022; TR-FRET Smad3/Dy647-FoxH1 peptide binding, europium anti-His; inhibition, % at 25 µM; 88,000 compounds, 0.29% hits;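 active = compounds that reduce the energy-transfer binding signal between the protein and its labelled peptide by more than half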;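 also: 0% = Smad3 plus labelled peptide maximal FRET and 100% = peptide-only background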
EphB4 antag: EphB4-ephrin-B2 interaction antagonists, primary screen, biochemical, TNYL-RAW peptide probe, fluorescence polarization; Ephrin type-B receptor 4 (Homo sapiens), P54760; 97,000 compounds, 0.15% hits; inhibition, % at 7 µM; EphB4 LBD / TNYL-RAW-Alexa532 peptide;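 active = inhibition above the screen-wide mean inhibition plus 3 SD, cut at about 15% in these data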;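 also: 0% = DMSO wells and 100% = excess unlabeled TNYL-RAW peptide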
FAK blocker: FAK kinase inhibitors, primary screen, biochemical. Focal adhesion kinase 1 (Homo sapiens), Q05397. biochemical FAK kinase activity assay. inhibition, %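 (tested at 7 µM)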. 97,000 compounds, 0.84% hits. AID 727, 2007; in the data active = inhibition above about 19%;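 also: 0% = DMSO and 100% = reference compound high control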
PLK1 kinase inh: human PLK1 kinase inhibitors, primary screen, biochemical, TR-FRET. inhibition, % at 10 µM. 97,000 compounds, 0.53% hits. recombinant PLK1 kinase, TR-FRET peptide phosphorylation. Serine/threonine-protein kinase PLK1 (Homo sapiens), P53350;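 active = inhibition of 50% or more in the single-concentration screen; inactive = inhibition below 50%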;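 also: 0% = DMSO max control and 100% = H-89 dihydrochloride min control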
Active calls of the source: *; nt = no result given; [ ] = remark or other dose.

SMILES | PLK1 PBD inh | Smad3 FoxH1 inh | EphB4 antag | FAK blocker | PLK1 kinase inh
CC(C)N(Cc1nc(-c2ccc(Cl)cc2)no1)C(=O)CCCN1C(=O)c2ccccc2C1=O | -6 | 15 | 2 | 9 | 54*
CC1(C)Cc2c(c(-c3ccco3)nc3n[nH]c(N)c23)CO1 | -10 | -7 | 4 | 11 | 52*
O=C(c1c[nH]c2ccc(S(=O)(=O)N3CCC4(CC3)OCCO4)cc2c1=O)N1CCOCC1 | 4 | 1 | 17* | 4 | -5
O=C(NCCN1CCCCC1)c1c(O)c2ccccc2[nH]c1=O | nt | 14 | nt | nt | nt
NC(=O)/C(=C/c1ccco1)NC(=O)/C=C/c1ccccc1 | 0 | nt | -8 | 0 | -5
CCc1nc(SCC(=O)N2CCC(C)CC2)c2c(=O)n(C)c(=O)n(C)c2n1 | 2 | 6 | 1 | 2 | 68*
O=C1CCCc2c1[nH]c1ccccc21 | -2 | 10 | 16* | 6 | -4
CCC(C)c1ccc(NC(=O)C2CCCN(c3ncccn3)C2)cc1 (centres undefined) | 6 | nt | 0 | -3 | -9
CCOC(=O)CSc1nc2sc(C)c(C)c2c(=O)[nH]1 | 24 | 2 | 3 | 2 | 4
Cc1ccc(-c2cc(C(=O)Nc3cc(C)on3)c3ccccc3n2)c(C)c1 | -15 | -13 | 0 | 4 | -5
c1cnc2c(c1)ccc1cccnc12 | nt | 10 | nt | nt | nt
Clc1ccc(CN2CCN(c3ncnc4scc(-c5cccs5)c34)CC2)cc1 | 0 | 8 | -1 | 1 | 62*
Cc1cc(C)c(Cn2c(=O)n(CCCC(=O)NCc3ccco3)c(=O)c3ccccc32)c(C)c1 | 9 | 6 | 0 | 1 | -10
Cc1ccc2c(c1)N(CCCC(=O)NCc1ccc3c(c1)OCO3)C(=O)CO2 | nt | -4 | nt | nt | nt
O=C(O)c1ccncc1.O=C(O)c1ccncc1.[Cl][Pt]([Cl])([Cl])[Cl] | nt | 72* | nt | nt | nt
CC(=O)[C@@]1(N=Nc2ccc(S(N)(=O)=O)cc2)CCOC1=O | nt | 52* | nt | nt | nt
S=c1nc[nH]c2c1ncn2Cc1ccco1 | nt | 65* | nt | nt | nt
COc1ccc(CNC(=O)CN2CCC(C(=O)c3ccc(OC)cc3)CC2)cc1 | 7 | 6 | 2 | 3 | -3
CCCCCCn1c(SCC(C)C)nc2c1c(=O)[nH]c(=O)n2C | 19 | 2 | -1 | 2 | 8
CC(C)NC(=O)c1ccc(COCC(F)(F)C(F)F)cc1 | 0 | 65* | -2 | 1 | 10
Cc1noc(/C=C/N(C)C)c1S(=O)(=O)N1CCN(c2ccccc2)CC1 | 10 | -7 | -5 | 1 | 69*
CC1CCN(c2cc(N3CCC(C)CC3)c([N+](=O)[O-])cc2/C=C(\C#N)c2nn(-c3ccccc3)c(N)c2C#N)CC1 | -13 | nt | 0 | -3 | 55*
O=S(=O)(O)c1cc(S(=O)(=O)O)c2c(N=Nc3cccc4ccccc34)c(O)ccc2c1 | nt | 85* | nt | nt | nt
CN(Cc1ccccc1)c1nc2c(c(=O)n(C)c(=O)n2C)n1CCSc1ncccn1 | nt | 1 | nt | nt | nt
Cc1sc2nc(NCCO)[nH]c(=O)c2c1C | -13 | 10 | -8 | -1 | 64*
SMILES | PLK1 PBD inh | Smad3 FoxH1 inh | EphB4 antag | FAK blocker | PLK1 kinase inh
Cc1cccc2cc(CN(CCCO)C(=O)Nc3ccccc3Cl)c(=O)[nH]c12 | -1 | -8 | 0 | 0 | 4
Nc1ccc2oc3ccc(N)cc3c(=O)c2c1 | -5 | 6 | -2 | 0 | -1
N#CC1=C(N)Oc2n[nH]c(-c3ccncc3)c2C1c1ccsc1 (centres undefined) | -5 | 6 | -3 | -1 | 10
C/C(=N\NC1=NCCN1)c1cn(C2=NCCN2)nc1C | nt | 93* | nt | nt | nt
COc1cc(NS(=O)(=O)c2ccc(C)cc2)c2ncccc2c1 | nt | 7 | nt | nt | nt
Cc1cc(C)nc(N2CCCC(C(=O)NCc3ccccc3)C2)n1 (centres undefined) | 21 | -7 | 29* | 2 | -8
COc1ccc(/C=N/Nc2nc(N3CCCC3)nc(N3CCCC3)n2)cc1O | -10 | -1 | 5 | -3 | -2
N#CC1=C(N)C(C#N)(C#N)C2(C(=O)Nc3ccccc32)C2CCCC=C12 (centres undefined) | nt | 1 | nt | nt | nt
O=[N+]([O-])c1cc(Cc2cc([N+](=O)[O-])c3cccnc3c2O)c(O)c2ncccc12 | nt | 99* | nt | nt | nt
CCCCOC(=O)CSc1nc(N)c(C#N)c(-c2ccc(OCC)cc2)c1C#N | 14 | 78*[fluorescence artefact?] | -4 | -24 | -187
O=C(NCCNS(=O)(=O)c1ccc(Cl)cc1)c1cc(OCC(F)(F)F)ccc1OCC(F)(F)F | 28 | nt | 2 | 9 | -9
COCCn1c(Cc2ccccc2)nnc1SCC(=O)Nc1cc(C)on1 | 6 | 0 | -2 | -6 | 2
O=C(NC(Cc1ccccc1)c1nc2ccccc2[nH]1)C1CC(=O)N(c2ccc3c(c2)OCCO3)C1 (centres undefined) | -14 | -11 | 15* | -5 | 0
Cc1[nH]nc2c1C(c1ccsc1)C(C#N)=C(N)O2 (centres undefined) | -2 | nt | -1 | 2 | 52*
O=C(Nc1cccc(O)c1)c1cnn2cccnc12 | -6 | 6 | -4 | 3 | 57*
COc1cccc(C(=O)NC2CC3CCCC(C2)N3CC(=O)Nc2ccc(N(C)C)cc2)c1 (centres undefined) | -7 | -7 | -5 | -3 | -6
Cc1cccc(CSc2nc3c(cc2C#N)CCC3)c1 | 28 | 58*[fluorescence artefact?] | 6 | -3 | -21
O=C(CSc1nnc(C2COc3ccccc3O2)o1)N1CCCc2ccccc21 (centres undefined) | -29 | 5 | -2 | -6 | 4
S=c1sc2c(N3CCOCC3)ncnc2n1-c1ccccc1 | 21 | 6 | 0 | -3 | 62*
O=C(O)c1ccccc1C(=O)NNc1ccc(Cl)cc1 | -38 | nt | -2 | 13 | -3
O/N=C1/CCCCc2sccc21 | 8 | -5 | 1 | 2 | -16
CC(Sc1nc2ccccc2s1)C(=O)Nc1nnc(C(C)C)s1 (centres undefined) | 14 | -17 | -7 | 1 | -24
CCC(C)N(C(=O)c1csnn1)C(C(=O)NCc1ccc(F)cc1)c1ccco1 (centres undefined) | 6 | -11 | -9 | 2 | 1
Cc1nc2ccc(Br)cn2c(=O)c1Cl | -7 | -2 | -1 | 2 | 4
CC1(C)Cc2c(C#N)c(NCCCO)nc(-c3ccccc3)c2CO1 | -5 | -13 | -4 | 2 | 67*
COc1cc(NCCCC(C)N)c2ncccc2c1 (centres undefined) | 8 | 21 | -6 | 26* | 33
